Eleven compounds from PubChem BioAssay can be followed below.

Several values for one entry are separate records, joined by “and”; a condition that tells them apart may be missing. Equal entries are not always repeated. Inconclusive results are not listed. Activity calls are given as the source filed them. Unless noted, the limit is not given here; nearly all actives have AC50 up to about 26 µM.

Test [1] in a line: viability loss in pontine glioma line – cell-based, SU-DIPG-IV, MIPE4.0, CellTiter-Glo, qHTS, dose response (AID 1347063; cut-off not given, nearly all actives have AC50 up to about 30 µM;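 also: compound exposure lasted 48 hours before the viability readout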). As to conditions: CellTiter-Glo ATP luminescence.
The nature of test [2]: GFP-Q80 aggregate reduction, neuronal-like cells, cell-based, NGF-treated PC12, GFPQ80 (AID 1614).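 Also: lower means fewer inclusions and 0 means no inclusions at all.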 As to conditions: PC12 NGF-treated GFP-polyQ80 inclusion reduction.
Test [3] deals with Aerobactin synthetase IucA (Klebsiella pneumoniae). As to the kind of experiment: inhibition of K. pneumoniae IucA enzyme – biochemical, Tocris library, absorbance (AID 1345561; call rule not given here;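 also: 100% = enzyme without compound and 0% = no enzyme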). As to conditions: purified IucA enzyme assay, absorbance (OD) read-out; stronger effect = lower value;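 tested at 8 µM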.
Test [4] in a line: viability loss in pontine glioma line – cell-based, SU-DIPG-XIII, MIPE4.0, CellTiter-Glo, qHTS, dose response (AID 1347061; cut-off not given, nearly all actives have AC50 up to about 37 µM;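 also: cells exposed to compound for 48 hours before readout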). Particulars: CellTiter-Glo ATP luminescence. A general note: ATP-based viability assays read luminescence as a measure of living cells.
The nature of test [5]: viability loss in pontine glioma line – cell-based, SU-DIPG-XIII, MIPE5.0, CellTiter-Glo, qHTS, dose response (AID 1347064; cut-off not given, nearly all actives have AC50 up to about 23 µM). As to conditions: CellTiter-Glo ATP luminescence.
Test [6] in a line: viability loss in pontine glioma line – cell-based, SU-DIPG-XXV, MIPE5.0, CellTiter-Glo, qHTS, dose response (AID 1347065).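 Also: cells exposed to compound for 48 hours before ATP readout.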 As to conditions: CellTiter-Glo ATP luminescence.
Test [7] can be described thus: JHH-DIPG-1 glioma cell viability, MIPE5.0 library, CellTiter-Glo luminescence, qHTS (AID 1347067).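 Also: cells exposed to compound for 48 hours before readout.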 As to conditions: JHH-DIPG-1 glioma viability, CellTiter-Glo ATP luminescence.
Test [8] in a line: growth inhibition of DIPG cells – cell-based, MIPE5.0 library, qHTS (AID 1347068; cut-off not given, nearly all actives have IC50 up to about 30 µM). As to conditions: SU-DIPG-XXV viability. In general terms: Quantitative high-throughput screening tests each substance at several concentrations.
The target of test [9] is ATP-dependent translocase ABCB1 (Homo sapiens) (UniProt P08183). The test is described as follows: P-glycoprotein substrate transport blockade – cell-based (AID 377; in the data active = fluorescence slope change above about 50%). As to conditions: MDR1-expressing cells, fluorescent substrate accumulation slope; stronger effect = higher value; concentration not given here.
Sequence of ATP-dependent translocase ABCB1 (Homo sapiens) (P08183 whole entry, looked up): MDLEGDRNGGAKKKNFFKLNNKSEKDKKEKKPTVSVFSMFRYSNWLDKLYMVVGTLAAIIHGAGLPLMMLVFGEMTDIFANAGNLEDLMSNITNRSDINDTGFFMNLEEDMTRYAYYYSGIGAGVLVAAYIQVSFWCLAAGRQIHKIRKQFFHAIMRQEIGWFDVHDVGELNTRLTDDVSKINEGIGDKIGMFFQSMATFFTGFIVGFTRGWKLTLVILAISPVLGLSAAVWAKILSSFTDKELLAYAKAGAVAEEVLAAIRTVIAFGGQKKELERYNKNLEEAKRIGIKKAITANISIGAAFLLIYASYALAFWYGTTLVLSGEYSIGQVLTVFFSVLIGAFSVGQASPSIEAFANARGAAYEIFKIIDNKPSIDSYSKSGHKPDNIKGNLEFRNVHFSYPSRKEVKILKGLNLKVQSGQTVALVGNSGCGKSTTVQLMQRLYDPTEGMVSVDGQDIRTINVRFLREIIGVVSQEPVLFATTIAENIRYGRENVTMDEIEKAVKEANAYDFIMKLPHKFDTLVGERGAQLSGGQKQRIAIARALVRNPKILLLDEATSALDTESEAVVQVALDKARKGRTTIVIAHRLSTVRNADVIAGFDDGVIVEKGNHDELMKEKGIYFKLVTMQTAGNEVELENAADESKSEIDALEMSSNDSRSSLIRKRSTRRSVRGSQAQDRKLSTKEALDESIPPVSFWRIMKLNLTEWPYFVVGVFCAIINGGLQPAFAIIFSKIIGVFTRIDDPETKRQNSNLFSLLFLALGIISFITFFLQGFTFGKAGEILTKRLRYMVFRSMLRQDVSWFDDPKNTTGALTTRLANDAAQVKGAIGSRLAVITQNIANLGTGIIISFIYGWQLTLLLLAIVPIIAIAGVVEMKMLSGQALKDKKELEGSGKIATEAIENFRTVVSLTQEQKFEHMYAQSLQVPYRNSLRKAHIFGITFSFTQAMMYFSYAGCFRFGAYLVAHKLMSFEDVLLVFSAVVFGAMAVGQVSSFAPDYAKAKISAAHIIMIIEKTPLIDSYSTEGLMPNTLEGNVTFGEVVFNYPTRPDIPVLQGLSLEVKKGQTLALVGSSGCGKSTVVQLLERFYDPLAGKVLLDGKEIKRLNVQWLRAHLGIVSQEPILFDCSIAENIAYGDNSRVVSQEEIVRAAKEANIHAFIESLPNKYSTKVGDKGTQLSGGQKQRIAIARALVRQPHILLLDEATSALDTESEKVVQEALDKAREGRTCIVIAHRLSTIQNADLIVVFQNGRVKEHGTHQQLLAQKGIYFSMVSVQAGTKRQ
Test [10] can be described thus: viability loss in pontine glioma line – cell-based, SU-DIPG-XVII, MIPE5.0, CellTiter-Glo, qHTS, dose response (AID 1347060). As to conditions: CellTiter-Glo ATP luminescence.
Test [11] is described as follows: growth inhibition, single agent or in combination, cell-based, chromothripsis tumors, cisplatin or BGB combos (AID 1671449; in the data active = inhibition above about 80%;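 also: cells exposed for 96 hours; 0% = vehicle DMSO and 100% = killing by high DMSO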). As to conditions: LFS_MB_P medulloblastoma cells.
Test [12] is described as follows: growth inhibition, single agent and combos, cell-based, chromothripsis tumors, cisplatin or BGB combos (AID 1671450; in the data active = inhibition above about 80%;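 also: cells exposed to compound for four days; 0% = vehicle DMSO and 100% = cell killing by high DMSO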). As to conditions: HDN33 neuroblastoma cells, stronger effect = higher value.
Test [13] can be described thus: growth inhibition, single agents and combos, ICB984, cell-based, cisplatin or BGB combos, synergistic combos for chromothripsis tumors (AID 1671451; call rule not given here;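 also: cells exposed for 96 hours before readout; 0% = vehicle DMSO and 100% = killing by high DMSO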). As to conditions: ICB984 medulloblastoma cells, drug combinations, stronger effect = higher value.
Test [14] is described as follows: growth inhibition, single agents and combos, LFS_MB_1R, cell-based, cisplatin or BGB combos, synergistic combos for chromothripsis tumors (AID 1671452; in the data active = inhibition above about 80%;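 also: cells exposed for 96 hours before readout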). As to conditions: LFS_MB_1R medulloblastoma cells, stronger effect = higher value.
Test [15] in a line: growth inhibition, single agents and combos, HTB85, cell-based, BGB or cisplatin IC20 combos, synergistic combos for chromothripsis tumors (AID 1671453; in the data active = inhibition above about 80%;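 also: cells exposed for 96 hours before readout; 0% = vehicle DMSO and 100% = high DMSO killing control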). Particulars: HTB85 osteosarcoma cells, drug combinations, stronger effect = higher value.
The nature of test [16]: growth inhibition, MDA-MB-436, cell-based, BGB or cisplatin combos, synergistic combos for chromothripsis tumors (AID 1671458; call rule not given here;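 also: cells exposed for 96 hours; 0% = vehicle DMSO and 100% = killing by high DMSO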). Particulars: MDA-MB-436 breast carcinoma growth inhibition, drug combinations, stronger effect = higher value.
The nature of test [17]: BT084 cell growth, single and combined drugs, ICGC_MB145, cisplatin and BGB IC40 combos (AID 1671461; in the data active = inhibition above about 80%;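 also: cells exposed to drugs for 96 hours; 0% = vehicle DMSO and 100% = high DMSO full killing control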). As to conditions: BT084 medulloblastoma cells, drug combinations, stronger effect = higher value.
A short description of test [18]: RCMB18 cell growth, single agent and combined, cisplatin and BGB IC40 combos (AID 1671462; in the data active = inhibition above about 80%;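 also: cells exposed to compound for four days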). Particulars: RCMB18 medulloblastoma cells, stronger effect = higher value.
The nature of test [19]: CRL1545 cell growth, single agent and combined, cisplatin and BGB IC20 combos (AID 1671464; in the data active = inhibition above about 80%;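 also: cells exposed to compound for 96 hours before readout; 0% = vehicle DMSO and 100% = high DMSO killing control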). Particulars: CRL1545 osteosarcoma cells, stronger effect = higher value.
Test [20] can be described thus: chitosan synthesis blockers in C. neoformans – flow cytometry, Cibacron Brilliant Red staining (AID 1347148; call rule not given here;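 also: compound exposure lasted three days at 37 degrees C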). As to conditions: Cryptococcus neoformans chitosan, stronger effect = lower value; at 10 µM unless noted.
[21] abbreviates: measured here: combination with BGB IC40, at 0.05 µM.
Setting [22] is: measured here: with BGB IC20 combination, at 0.5 µM.
The mark [23] stands for this setting: measured here: with cisplatin IC20 combination, at 0.5 µM.
Where [24] appears, read: measured here: combination with cisplatin, at 0.5 µM.

In the case of `CC[C@H]1OC(=O)[C@H](C)[C@@H](O[C@H]2C[C@@](C)(OC)[C@@H](O)[C@H](C)O2)[C@H](C)[C@@H](O[C@@H]2O[C@H](C)C[C@H](N(C)C)[C@H]2O)[C@](C)(OC)C[C@@H](C)C(=O)[C@H](C)[C@@H](O)[C@]1(C)O`, in [1], the call was inactive.
What is called remaining activity is the signal under treatment as a percentage of the control signal. By AC50 is commonly meant the concentration giving half of the maximal activity seen. On to `CC(C(=O)O)c1ccc(-c2ccccc2)c(F)c1` (configuration not stated), for which the inclusion score in test [2] came out at 2. The remaining activity in test [3] is 123% (inactive). Moreover, in [4], the AC50 is 16.6 µM (active). In addition, the result in test [5], in test [6], in test [7] and in test [8] was inactive.
Consider `C[N+]1(C)CCCC(OC(=O)C(O)(c2ccccc2)c2ccccc2)C1` (configuration not stated), for which the fluorescence slope change in test [9] was 13% (inactive). In test [2], the inclusion score is 2.
`CNCCC(Oc1ccc(C(F)(F)F)cc1)c1ccccc1` (configuration not stated): in test [9], the fluorescence slope change is 110% (active). Further, in [3], the remaining activity was 124% (inactive).
`CCc1ccc(CCOc2ccc(CC3SC(=O)NC3=O)cc2)nc1` (configuration not stated): the result in [10], in test [5], in test [6] and in test [7] was inactive.
For `Nc1ncnc2c1ncn2[C@@H]1O[C@H](CO)[C@@H](O)[C@@H]1O`, the inclusion score in [2] stood at 1.5. For the same compound, the compound was called inactive in test [10], in [5], in test [6], in [7] and in test [8].
Take `COc1ccc(/C=C/C(=O)Nc2ccccc2C(=O)O)cc1OC`: the remaining activity in test [3] was 119% (inactive). Further, the compound was classed as inactive in test [10], in test [4], in test [1], in test [5], in test [6] and in [7]. Besides, the compound was classed as inactive in test [8].
Regarding `COC(=O)[C@H](c1ccccc1Cl)N1CCc2sccc2C1`, the inclusion score in test [2] amounted to 2. Moreover, the compound was called inactive in test [10], in test [1], in test [5], in [6], in test [7] and in test [8].
The inhibition is the relative decrease from the control value, in per cent. Compound `CN(C)c1nc(N(C)C)nc(N(C)C)n1` had an inclusion score in test [2] of 2. Moreover, the compound was classed as inactive in [10], in [1], in test [5], in test [6], in test [7] and in [8]. The inhibition in [11] (at 0.5 µM, stronger effect = higher value) is -34.2% (inactive) and -27.6% (inactive); in [11] (measured here: combination with BGB IC20, at 0.005 µM), -17.9% and -27.7%; in test [11] (measured here: combination with BGB IC40, at 0.005 µM), -17.9% and -14.9%; in [11] (setting [21]) it was -9.42% and -37.8%; in [11] (measured here: combination with cisplatin, at 0.5 µM, stronger effect = higher value), -34.2% and -25.4%; in [11] (measured here: combination with cisplatin, at 5 µM, stronger effect = higher value) it was -44.4% and -48.3%. Also, the inhibition in [12] (BGB combo, at 5 µM) was -7.22% and 3.98%; in [12] (at 0.5 µM) it was 2.99% (inactive) and -25.1% (inactive); in test [12] (cisplatin combo, at 5 µM), -6.3% and -2.36%; in test [12] (setting [22]), 12.7% and -32.8%; in [12] (setting [23]), 1.13% and -2.01%; in [12] (single agent, at 5 µM) it was -11% and -2.53%. Besides, the inhibition in test [13] (BGB IC20 combo, at 0.005 µM) was -31.6% and 0.139%; in test [13] (BGB IC40 combo, at 0.005 µM), -11.1% and -14.4%; in test [13] (BGB IC40 combo, at 0.05 µM), -16% and -10.6%; in test [13] (at 0.5 µM), -16.4% (inactive) and -22.8% (inactive); in test [13] (cisplatin combo, at 0.05 µM) it was -16% and -14.5%; in [13] (cisplatin combo, at 0.5 µM) it was -23.9% and -10.7%. In addition, the inhibition in [13] (cisplatin combo, at 5 µM) is -16.8% and 0.591%; in test [13] (measured here: 5 uM single agent, at 5 µM), -7.32% and -28.4%; in [14] (at 0.5 µM), -12.2% (inactive) and -12.7% (inactive); in [14] (setting [21]), -30.7% and -16.9%; in [14] (setting [24]) it was -26.8% and 10.6%; in test [14] (measured here: combination with cisplatin, at 5 µM) it was 4.67% and 9.66%. Further, the inhibition in test [15] (at 0.5 µM) is -13.6% (inactive) and -3.84% (inactive); in [15] (measured here: with BGB IC20, at 0.5 µM), -29.4% and -7.2%; in test [15] (measured here: with BGB IC20, at 5 µM), -7.32% and 14%; in [15] (measured here: with cisplatin IC20, at 0.5 µM) it was -12.3% and -1.06%; in test [15] (measured here: with cisplatin IC20, at 5 µM), 6.76% and 3.22%; in test [15] (single agent, at 5 µM), -2.06% and 11.5%. In addition, the inhibition in test [16] (at 0.5 µM) is -22.6% (inactive) and -14.7% (inactive); in test [16] (measured here: BGB combination, at 0.5 µM), -20.2% and -14.3%; in test [16] (measured here: BGB combination, at 5 µM), -29.4% and -4.55%; in test [16] (measured here: cisplatin combination, at 0.5 µM), -45.1% and -27.9%; in test [16] (measured here: cisplatin combination, at 5 µM) it was -26.8% and -16.1%; in test [17] (at 0.5 µM) it was -16.2% (inactive) and -0.543% (inactive). In addition, the inhibition was -6.73% and -17% in [17] (cisplatin combination, at 0.5 µM); -56% and -11.7% in test [17] (cisplatin combination, at 5 µM); -15.3% and -38.9% in [17] (measured here: BGB IC40 combination 0.05 uM, at 0.05 µM); -26.9% and -18.4% in test [17] (single agent, at 5 µM); -17.5% (inactive) and -22.8% (inactive) in test [18] (at 0.5 µM); 8.02% and 8.44% in [18] (cisplatin combo, at 5 µM). The inhibition in test [18] (measured here: BGB IC40 combination, at 0.05 µM) is -20.9% and -5.23%; in test [18] (setting [24]), -20.5% and -16.6%; in test [18] (single agent, at 5 µM), -16.6% and -17.8%; in test [19] (at 0.5 µM), -6.92% (inactive) and -37.6% (inactive); in test [19] (setting [22]), -15.7% and -14.1%; in test [19] (setting [23]), -2.53% and -51.8%. Also, the inhibition in [19] (single agent, at 0.05 µM) was -4.42% and -41.6%; in test [19] (single agent, at 5 µM), 18.4% and -24.6%.
As for `CC(C)NCC(O)COc1ccc(CC(N)=O)cc1` (configuration not stated), the inclusion score in [2] worked out at 2. Besides, the remaining activity in test [3] was 121% (inactive).
Take `CC1=C(/C=C/C(C)=C/C=C/C(C)=C\C(=O)O)C(C)(C)CCC1`: in test [9], the fluorescence slope change was 188% (active). The compound was classed as inactive in test [5], in test [7] and in test [8]. The AC50 in test [6] is 6.61 µM (active). The fold fluorescence in [20] was 5.81 (inactive).
